LDHA block: LDHA (human) enzyme inhibition; P00338; purified LDHA, NADH/diaphorase-resazurin fluorescence; active compounds read low; activity change, % (values are at about 110 or 230 µM); actives 0.15% (n = 480,000); in the data active = activity change below about -30%; inconclusive = mostly about -25% to -30%;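 also: plate controls were DMSO wells for no effect and wells without enzyme for full effect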
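Remaining NADH was detected by diaphorase (0.133 mg/mL) converting 37 µM resazurin to fluorescent resorufin, read at 0 and 20 minutes. The preceding 5-minute room-temperature reaction used 2 nM LDHA, 0.2 mM sodium pyruvate and 0.06 mM NADH at pH 7.4.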
EPAC2 antag: antagonists of human EPAC2 | Potency, µM (top dose mostly 114 µM), for the others: at the top dose activity, negative = inhibition, hits mostly inhibitors | actives 0.18% (n = 360,000) | EPAC2 GEF exchange of Rap1B-BODIPY-GDP, fluorescence | AID 720708; also: potency is read from the fitted curve at half-maximal effect; % is scaled to controls: 0 for no effect and ±100 for the full control effect; nearly all actives have a fitted effect of over 45% in size
EPAC1 antagonist: antagonists of human EPAC1; O95398; EPAC1 GEF assay, Rap1b-BODIPY-GDP exchange fluorescence; actives 0.14% (n = 360,000); Potency, µM (titrated, usually from 115 µM), without a hit: top-dose activity change, negative = inhibition, hits mostly inhibitors;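 also: potency is read from the fitted curve at half-maximal effect; plate controls were vehicle for no effect and positive control for full effect; nearly all actives have a fitted effect of over 50% in size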
EPAC2 agonist: EPAC2 (human) agonism. actives 0.079% (n = 360,000). EPAC2 activation, biochemical qHTS; response scale: 100% = 6.5 mM cAMP response. Potency, µM (doses to about 154 µM), inactives show at the top dose activation, actives largely listed as activators; also: potency is read from the fitted curve at half-maximal effect; nearly all actives have a fitted effect of over 50% in size
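In this primary screen, activation is scored as increased exchange of BODIPY-GDP from Rap1B by 100 nM EPAC2, with 50 uM GDP as competitor. Signal is normalized to the 6.5 mM cAMP agonist control.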
USP1-UAF1 inh: USP1/UAF1 (human) deubiquitinase inhibition. Potency, µM (doses to about 57.1 µM), for the others: at the top dose activity change, negative = inhibition, hits mostly inhibitors. recombinant USP1/UAF1, Ub-Rhodamine cleavage fluorescence. actives 0.23% (n = 390,000). AID 743255. O94782; also: potency is read from the fitted curve at half-maximal effect; % is scaled to controls: 0 for no effect and ±100 for the full control effect; nearly all actives have a fitted effect of over 60% in size
Target sequence (O94782 whole entry, looked up): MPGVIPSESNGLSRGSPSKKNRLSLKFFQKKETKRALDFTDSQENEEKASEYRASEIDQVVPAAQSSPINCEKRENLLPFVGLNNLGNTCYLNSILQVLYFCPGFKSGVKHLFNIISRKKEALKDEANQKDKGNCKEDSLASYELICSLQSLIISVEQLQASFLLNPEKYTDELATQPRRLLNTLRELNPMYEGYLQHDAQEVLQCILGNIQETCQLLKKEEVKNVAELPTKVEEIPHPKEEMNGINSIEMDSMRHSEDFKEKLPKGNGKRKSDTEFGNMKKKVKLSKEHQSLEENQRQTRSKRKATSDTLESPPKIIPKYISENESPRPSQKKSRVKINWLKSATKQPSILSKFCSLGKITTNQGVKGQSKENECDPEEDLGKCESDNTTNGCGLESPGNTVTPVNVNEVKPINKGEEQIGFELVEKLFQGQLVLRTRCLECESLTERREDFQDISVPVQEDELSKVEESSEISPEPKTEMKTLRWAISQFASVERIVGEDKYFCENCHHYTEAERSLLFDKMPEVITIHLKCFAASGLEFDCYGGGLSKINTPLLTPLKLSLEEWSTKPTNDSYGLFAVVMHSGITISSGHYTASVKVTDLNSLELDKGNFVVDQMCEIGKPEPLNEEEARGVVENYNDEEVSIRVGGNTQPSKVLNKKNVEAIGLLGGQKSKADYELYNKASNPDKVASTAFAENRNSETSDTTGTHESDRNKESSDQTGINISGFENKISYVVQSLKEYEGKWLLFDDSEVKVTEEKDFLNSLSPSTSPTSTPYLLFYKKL
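USP1/UAF1 complex at 1 nM was preincubated with compound for 15 min at room temperature, then Ub-Rho substrate (150nM final) was added. Fluorescence (480/540 nm) was read kinetically, 6 reads every 60 seconds.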
EPAC1 ag: activates human EPAC1 exchange factor; O95398; EPAC1 agonist qHTS, biochemical assay; response scale: 100% = response to 6.5 mM cAMP; Potency, µM (doses to about 154 µM), for the others: at the highest dose activation, most hits filed as activators; actives 0.073% (n = 360,000); also: potency is read from the fitted curve at half-maximal effect; nearly all actives have a fitted effect of over 60% in size
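EPAC1 100 nM, Rap1B–BODIPY-GDP 250 nM, unlabeled GDP 50 uM; compound titration; 5 min RT; kinetic read ex480/em540 at 5-min intervals ×30 min; data normalized to 6.5 mM cAMP agonist control.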
Numbers without * were called inactive; ? = inconclusive; nt = no result shown; + = active, no number. Sampled rows, rich in hits. Any-hit rate of the full collection: about 0.56%. Unless noted, calls follow the shape of the dose curve; as a rule, active = well fitted curve in the direction sought with a large enough effect; inconclusive = small, poorly fitted or top-dose-only effect, or another doubt; inactive = no such curve, though single readings can be large; an effect the other way counts as inactive or inconclusive.

SMILES | LDHA block | EPAC2 antag | EPAC1 antagonist | EPAC2 agonist | USP1-UAF1 inh | EPAC1 ag
Cc1cc(-c2c(C)n([O-])c(C)c(-c3ccccc3)[n+]2=O)ccc1Cl | 13 | nt | nt | nt | nt | nt
O=C(NC(CO)C(=O)O)OCc1ccccc1 (stereo unspecified) | 0 | nt | nt | nt | nt | nt
CCOc1cc(/C=C2/NC(=O)NC2=O)cc(Cl)c1OCC | -7 | nt | nt | nt | nt | nt
COC(=O)c1[nH]c(C)c(/C(O)=C2\C(=O)C(=O)N(CCCn3ccnc3)C2c2cccc(OC)c2)c1C (stereo unspecified) | -40* | nt | nt | nt | nt | nt
CCC(C)NCCCOc1ccc(Cl)cc1C(C)(C)C (stereo unspecified) | -41* | -4% | ? | 8% | 3% | 7%
COc1cccc2c1C(=O)c1c(O)c3c(c(O)c1C2=O)C[C@](O)(C(C)=O)C[C@H]3O[C@@H]1C[C@@H](N)[C@@H](O)[C@@H](C)O1 | 2 | 53% | 41% | 0% | 13µM* | 5%
C=CCN1C=CC(=C/C=C(/C#N)C(=O)OCC)C=C1 | 2 | 3% | -2% | 28% | 28µM* | 24%
CCc1ccc(C(=O)NNC(=O)c2ccc(=O)n(C)n2)cc1 | -1 | -3% | 8% | 1% | -13% | -3%
CCCc1cc(=O)[nH]c(SCC(=O)c2c(N)n(C3CC3)c(=O)[nH]c2=O)n1 | -16 | 4% | 5% | 8% | -16% | -4%
CCn1c(/C=C/N(C(C)=O)c2ccccc2)[n+](CC)c2ccc(Cl)cc21 | -21 | 12% | 0% | 2% | -14% | 1%
COc1ccc(/C=C(/C#N)C(=O)c2c[nH]c3cc(F)ccc23)cc1 | -3 | nt | nt | nt | nt | nt
O=C(O)c1ccc(S(=O)(=O)NCCCO)cc1 | 4 | nt | nt | nt | nt | nt
O=C(O)c1ccc(C[n+]2c(-c3ccccc3)csc2Nc2ccccc2)cc1 | -9 | -4% | 4% | -10% | -15% | -8%
C=CCn1cc(/C=C2/NC(=O)N(CC)C2=O)c2ccccc21 | 11 | nt | nt | nt | nt | nt
COc1cccc(OC)c1NC(=O)CN1CCN(C)CC1 | -32* | 0% | 5% | 13% | -4% | 8%
CCC1(c2ccc(NC(=O)c3ccc(OC)c(OC)c3)cc2)CCC(=O)NC1=O (stereo unspecified) | 7 | nt | nt | nt | nt | nt
O=C(N/N=C/c1ccc([N+](=O)[O-])s1)c1ccncc1 | 7 | -15% | -29% | 2% | -10% | -7%
CCCCc1ccc(S(=O)(=O)NC(=O)C2(C)CCN2C(=O)Cc2ccccc2)cc1 (stereo unspecified) | -7 | 0% | 8% | -3% | nt | -12%
Cc1cccc(C)c1OC(=O)c1ccccc1 | 2 | 50µM* | -8% | 7% | -2% | -1%
Cc1ccc(S(=O)(=O)N2CCN(c3nc4ccccc4nc3-n3nc(C)cc3C)CC2)cc1 | 3 | -9% | -17% | 1% | -24% | 11%
O=C1c2cccc3cccc(c23)C(=O)N1c1ccc(O)cc1 | -21 | -8% | -16% | 7% | -24% | 10%
Cc1ncc(CO)c2cc(C(=O)Nc3ccc(OC(F)(F)F)cc3)c(=O)oc12 | 14 | nt | nt | nt | nt | nt
O=c1ccc(-c2ccccc2)nn1Cc1ccc(Cl)cc1 | 0 | 35µM* | -6% | 9% | -22% | 5%
COC(CNC(=O)c1ccc2c3c(onc13)-c1ccccc1C2=O)OC | 6 | ? | ? | 50µM* | 18µM* | 56µM*
O/C=c1\ccc2cccc3nc(C(F)(F)F)nc1c23 | 32 | 82% | 18% | ? | 22µM* | 89µM*
SMILES | LDHA block | EPAC2 antag | EPAC1 antagonist | EPAC2 agonist | USP1-UAF1 inh | EPAC1 ag
COc1ccc(OC)c([C@@H]2Nc3ccc(C(=O)O)cc3[C@@H]3C=CC[C@@H]32)c1 | 12 | nt | nt | nt | ? | nt
CCOC(=O)c1[nH]c2ccc(C(=O)OC)cc2c1C(=O)OCC | -2 | -10% | -10% | 1% | -32% | -8%
CCN(CC)S(=O)(=O)c1ccc(N(C)C)c(NS(=O)(=O)/C=C/c2ccccc2)c1 | 12 | nt | nt | nt | nt | nt
O/N=C(\c1ccc(O)cc1O)c1ccccc1F | -31* | nt | nt | nt | nt | nt
CS(=O)(=O)C1=NSC2=NC(=O)/C(=C\c3cccn3-c3ccc(Cl)cc3)C(=N)N21 | -109* | -17% | 35µM* | -8% | -4% | 9%
COc1cccc(C2CC(c3cccs3)=NN2C(=O)c2ccco2)c1O (stereo unspecified) | -3 | 35µM* | -28% | 5% | -20% | -12%
O=C(CBr)c1ccc(Oc2ccc(C(=O)C[n+]3ccccc3Cl)cc2)cc1 | -72* | nt | nt | nt | nt | nt
O=C1/C(=N\S(=O)(=O)c2cccs2)C([n+]2ccccc2)=C([O-])c2ccccc21 | 11 | 12% | -9% | -6% | ? | -7%
NC(=S)N/N=C/c1cccc(O)c1O | 25 | 1% | -21% | 4% | -12% | 2%
CCN1CCN(C(C)C(=O)NC2CCCCC2)CC1 (stereo unspecified) | -31* | 10% | 0% | 11% | 2% | 4%
Cc1ccc(S(=O)(=O)Nc2ccc(Nc3ccc([N+](=O)[O-])cc3[N+](=O)[O-])cc2)cc1 | -1 | nt | nt | nt | nt | nt
CC(=O)Oc1ccc2c(c1)O/C(=C\c1ccncc1)C2=O | -2 | 81% | 57% | ? | 28µM* | 89µM*
O=C1c2cccc3c(N4CCCCC4)ccc(c23)C(=O)N1c1ccc(O)cc1 | 0 | 101% | 14% | 89µM* | ? | 11%
COc1ccc(N(CC(=O)NC(C)c2ccccc2)S(=O)(=O)c2c(C)nn(C)c2C)cc1 (stereo unspecified) | 1 | nt | nt | nt | -10% | nt
COc1ccc(N2CCN(C(C)C(=O)N3CCCC3)CC2)cc1 (stereo unspecified) | -38* | 7% | -4% | -2% | -13% | 7%
CCOc1ccccc1CNc1nc2ccccc2n1C | -12 | 3% | -12% | 6% | -4% | 3%
Oc1ccc(NCc2ccccc2OCc2ccccc2Cl)cc1 | 33 | nt | nt | nt | 32µM* | nt
CCCC(C)NC(=O)Nc1cc(C(=O)NC2CC2)ccc1C (stereo unspecified) | -34* | nt | nt | nt | nt | nt
COC(=O)C1(NC(=O)COc2cc(Cl)ccc2Cl)CCCCCC1 | -31* | nt | nt | nt | nt | nt
COc1ccc(/C=C2\C(=O)NC(=O)c3ccccc32)cc1OC | 14 | -11% | ? | 11% | 1.8µM* | 2%

Compound activity as filed in PubChem BioAssay.
